# Measured values: PubChem BioAssay
# Activity calls are given as the source filed them. Unless noted, how the calls were made is not given here.
# Key:
# [1] = system: Wnt5a (protein binding on small-molecule microarray); experiment: small molecules binding Wnt5a protein – biophysical, small-molecule microarray, 635/667 nm fluorescence, primary screen (AID 1142); details: 635 nm fluorescence, higher = more signal;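 further: fluorescence read at 667 nm with signal to noise per printed feature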
# [2] = ATP-based viability of Huh7 replicon cells – cell-based, CellTiter-Glo luminescence, basal, 48 h, cytotoxicity control for HCV replication inhibitor project, primary screen (AID 1143); details: higher = more signal, called active from +8 up or from −8 down;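 further: Huh7 hepatoma cells carrying a hepatitis C replication reporter with no stimulus; test concentration not given here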
# [3] = Pseudomonas biofilm growth suppression – PAO1 strain, BacTiter-Glo luminescence, LB-PBS, primary screen (AID 1144); details: P. aeruginosa PAO1 biofilm, 12 h, higher = more signal
# [4] = basal CRE-LacZ reporter activity in PC12 – cell-based, unstimulated, primary screen (AID 1145); details: no forskolin, luminescence, 4.5 h, higher = more signal, called active from +8 up or from −8 down
# [5] = forskolin-driven CRE-LacZ activity in PC12 – cell-based, CRE-LacZ reporter, forskolin-stimulated, primary screen (AID 1146); details: luminescence, 4.5 h, higher = more signal, called active from +8 up or from −8 down;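 further: PC12 cells with 6xCRE LacZ reporter stimulated by forskolin 10 µM; beta-galactosidase reporter signal reflecting CREB driven transcription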
# [6] = biological target: Streptavidin (Streptomyces avidinii) (UniProt P22629); experiment: compounds binding control protein streptavidin – biophysical, small-molecule microarray, 635/667 nm fluorescence, artefact control for SMM compound annotation, primary screen (AID 1147); details: higher = more signal;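 further: signal reflects streptavidin binding to arrayed compounds as a control protein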
# Streptavidin (Streptomyces avidinii), sequence (P22629 whole entry, looked up): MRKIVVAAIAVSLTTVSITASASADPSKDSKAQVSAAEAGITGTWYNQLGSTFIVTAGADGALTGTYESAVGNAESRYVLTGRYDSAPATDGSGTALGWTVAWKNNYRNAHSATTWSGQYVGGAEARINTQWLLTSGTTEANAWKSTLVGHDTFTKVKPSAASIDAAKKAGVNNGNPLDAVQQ
# [7] = probe aInhba binding on compound microarray – biochemical, small-molecule microarray, 635/667 nm fluorescence, primary screen (AID 1148); details: higher = more signal;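 further: score merges 667nm spot fluorescence with signal-to-noise for antibody binding to printed compounds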
# Torsin-1A (Homo sapiens) [8] = biological target: Torsin-1A (Homo sapiens) (UniProt O14656); experiment: TOR1A wild-type binding on microarray – cell lysate, small-molecule microarray, lysate, 635/667 nm, primary screen (AID 1149); details: COS7 hTOR1A-WT lysate, 635 nm fluorescence, higher = more signal
# Torsin-1A (Homo sapiens), sequence (O14656 whole entry, looked up): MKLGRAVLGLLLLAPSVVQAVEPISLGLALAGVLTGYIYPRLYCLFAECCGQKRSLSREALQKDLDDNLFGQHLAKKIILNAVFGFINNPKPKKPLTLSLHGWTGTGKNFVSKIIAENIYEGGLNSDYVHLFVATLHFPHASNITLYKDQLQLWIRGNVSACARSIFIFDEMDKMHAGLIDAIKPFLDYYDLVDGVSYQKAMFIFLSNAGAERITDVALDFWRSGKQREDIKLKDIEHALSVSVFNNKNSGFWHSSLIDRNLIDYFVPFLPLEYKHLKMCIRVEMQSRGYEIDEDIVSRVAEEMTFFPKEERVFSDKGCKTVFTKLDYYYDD
# Torsin-1A (Homo sapiens) [9] = biological target: Torsin-1A (Homo sapiens) (UniProt O14656); experiment: torsin A mutant lysate binding on microarrays – cell lysate, small-molecule microarray, COS7 lysate, 635/667 nm fluorescence, primary screen (AID 1150); details: COS7 hTOR1A mutant lysate, 635 nm fluorescence, higher = more signal;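 further: score pools 667 nm emission and signal to noise measuring lysate protein binding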
# [10] = system: Sonic hedgehog protein (Shh); experiment: Sonic hedgehog microarray binding compounds – biochemical, small-molecule microarray, 635/667 nm fluorescence, primary screen (AID 1151); details: 635 nm fluorescence, higher = more signal;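 further: Shh protein binding to compounds spotted on small-molecule microarray slides; score combines spot fluorescence intensity with signal-to-noise across triplicate slides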
# [11] = optical density shifts of acrAB sulA E. coli – strain DRC41, OD650, 48 h, E. coli filamentation inducer project, primary screen (AID 1152); details: higher = more signal, called active from +8 up or from −8 down;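 further: E. coli MC1000 strain DRC41 lacking acrAB efflux pump and sulA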
# [12] = probe aLefty1 binding on compound microarray – biochemical, small-molecule microarray, 635/667 nm fluorescence, primary screen (AID 1153); details: higher = more signal;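 further: score merges spot fluorescence with signal-to-noise ratio from the scanned slide images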
# [13] = plasmodial surface anion channel blockers, osmotic lysis – cell-based, P. falciparum Indochina, OD700, 1 h, primary screen (AID 1154); details: P. falciparum Indochina infected RBC osmotic lysis, higher = more signal, called active from +8 up or from −8 down
# [14] = plasmodial surface anion channel blockers, osmotic lysis – cell-based, P. falciparum Indochina, OD700, 2 h, primary screen (AID 1155);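 further: lysis reports solute entry through the parasite surface anion channel PSAC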; details: P. falciparum Indochina infected erythrocytes, higher = more signal, called active from +8 up or from −8 down
# [15] = changes in parasitized red cell lysis, either direction – P. falciparum Indochina, OD700, 3 h, PSAC antagonist project, primary screen (AID 1156); details: P. falciparum-infected erythrocytes, osmotic lysis, higher = more signal, called active from +8 up or from −8 down
# [16] = plasmodial surface anion channel blockers, osmotic lysis – cell-based, P. falciparum Indochina, OD700, 18 h, primary screen (AID 1157); details: P. falciparum Indochina infected erythrocytes, osmotic lysis OD700, 18 h; higher = more signal, called active from +8 up or from −8 down
# [17] = S6 kinase pathway phospho-S6 level changes – cell-based, A549, cytoblot, luminescence, serum-stimulated, primary screen (AID 1158); details: 5 h, higher = more signal;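 further: serum-stimulated A549 lung adenocarcinoma cells; signal is phosphorylated S6 detected by cytoblot immunostaining with HRP secondary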
# [18] = biological target: NADPH oxidase 2 (Homo sapiens) (UniProt P04839); experiment: compounds shifting NOX2 Amplex Red fluorescence – cell-based, HEK293-NOX2, PMA-stimulated, NOX inhibitor project, primary screen (AID 1159); details: 45 min, higher = more signal, called active from +8 up or from −8 down; further: test concentration not given here
# NADPH oxidase 2 (Homo sapiens), sequence (P04839 whole entry, looked up): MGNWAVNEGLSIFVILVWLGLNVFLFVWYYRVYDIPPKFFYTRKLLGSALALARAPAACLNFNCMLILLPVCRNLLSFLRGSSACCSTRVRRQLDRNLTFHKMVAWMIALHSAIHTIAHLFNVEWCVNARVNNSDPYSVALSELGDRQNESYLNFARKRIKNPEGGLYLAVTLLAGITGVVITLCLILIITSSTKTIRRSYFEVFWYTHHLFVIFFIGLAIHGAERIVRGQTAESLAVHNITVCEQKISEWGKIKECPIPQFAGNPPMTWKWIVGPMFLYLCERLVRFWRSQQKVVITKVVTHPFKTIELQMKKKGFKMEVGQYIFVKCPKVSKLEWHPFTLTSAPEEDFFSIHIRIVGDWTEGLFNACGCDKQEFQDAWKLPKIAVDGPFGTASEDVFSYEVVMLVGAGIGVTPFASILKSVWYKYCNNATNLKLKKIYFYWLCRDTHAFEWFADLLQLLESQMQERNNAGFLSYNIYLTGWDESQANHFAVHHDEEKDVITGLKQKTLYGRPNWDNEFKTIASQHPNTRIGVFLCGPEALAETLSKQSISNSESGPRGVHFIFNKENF
# [19] = biological target: NADPH oxidase 4 (Homo sapiens) (UniProt Q9NPH5); experiment: compounds shifting NOX4 Amplex Red fluorescence – cell-based, HEK293-NOX4, tetracycline-induced, NOX inhibitor project, primary screen (AID 1160); details: HEK293-NOX4, Amplex Red H2O2 fluorescence, 45 min; higher = more signal, called active from +8 up or from −8 down
# NADPH oxidase 4 (Homo sapiens), sequence (Q9NPH5 whole entry, looked up): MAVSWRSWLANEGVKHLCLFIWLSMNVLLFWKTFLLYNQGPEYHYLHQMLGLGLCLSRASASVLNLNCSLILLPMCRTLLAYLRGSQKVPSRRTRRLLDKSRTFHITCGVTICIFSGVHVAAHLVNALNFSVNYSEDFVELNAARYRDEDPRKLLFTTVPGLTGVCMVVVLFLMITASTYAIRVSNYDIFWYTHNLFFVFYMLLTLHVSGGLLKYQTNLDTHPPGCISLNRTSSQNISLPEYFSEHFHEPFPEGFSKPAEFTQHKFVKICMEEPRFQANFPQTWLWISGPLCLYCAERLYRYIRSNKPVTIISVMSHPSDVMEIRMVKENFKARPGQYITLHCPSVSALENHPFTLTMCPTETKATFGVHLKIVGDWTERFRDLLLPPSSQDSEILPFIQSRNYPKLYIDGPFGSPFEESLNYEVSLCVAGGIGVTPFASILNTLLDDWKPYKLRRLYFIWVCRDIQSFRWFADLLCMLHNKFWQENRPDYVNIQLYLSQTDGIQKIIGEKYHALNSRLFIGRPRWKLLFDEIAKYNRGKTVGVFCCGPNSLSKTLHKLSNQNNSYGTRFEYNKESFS
# [20] = biological target: NADPH oxidase 5 (Homo sapiens) (UniProt Q96PH1); experiment: compounds shifting NOX5 Amplex Red fluorescence – cell-based, HEK293-NOX5, NOX inhibitor project, primary screen (AID 1161); details: HEK293-NOX5, ionomycin, 45 min, higher = more signal
# NADPH oxidase 5 (Homo sapiens), sequence (Q96PH1 whole entry, looked up): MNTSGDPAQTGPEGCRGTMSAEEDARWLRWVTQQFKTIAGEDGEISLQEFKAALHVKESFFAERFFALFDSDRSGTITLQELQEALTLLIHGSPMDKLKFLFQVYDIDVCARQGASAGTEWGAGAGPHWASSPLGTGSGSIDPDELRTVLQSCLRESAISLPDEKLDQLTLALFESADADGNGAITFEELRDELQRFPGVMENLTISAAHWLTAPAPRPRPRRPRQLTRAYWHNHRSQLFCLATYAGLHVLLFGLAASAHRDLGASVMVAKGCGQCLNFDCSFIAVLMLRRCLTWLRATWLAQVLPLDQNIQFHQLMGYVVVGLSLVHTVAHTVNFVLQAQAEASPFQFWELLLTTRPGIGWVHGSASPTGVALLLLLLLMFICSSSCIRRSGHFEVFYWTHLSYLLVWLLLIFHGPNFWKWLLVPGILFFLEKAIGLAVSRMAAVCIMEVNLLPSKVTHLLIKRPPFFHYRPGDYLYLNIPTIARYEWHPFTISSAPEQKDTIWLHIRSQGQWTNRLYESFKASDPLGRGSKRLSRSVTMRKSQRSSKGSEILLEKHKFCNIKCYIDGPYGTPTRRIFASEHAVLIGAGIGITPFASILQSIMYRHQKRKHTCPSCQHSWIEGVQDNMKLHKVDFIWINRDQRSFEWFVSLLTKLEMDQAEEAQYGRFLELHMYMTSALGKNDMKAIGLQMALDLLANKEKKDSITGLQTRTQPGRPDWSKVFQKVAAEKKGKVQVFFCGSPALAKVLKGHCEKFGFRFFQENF
Compound,composite z-score [1],z-score [2],z-score [3],z-score [4],z-score [5],composite z-score [6],composite z-score [7],composite z-score (Torsin-1A (Homo sapiens) [8]),composite z-score (Torsin-1A (Homo sapiens) [9]),composite z-score [10],z-score [11],composite z-score [12],z-score [13],z-score [14],z-score [15],z-score [16],z-score [17],z-score [18],z-score [19],z-score [20]
CCN(CC)c1ccc(N2CC=CC34O[C@@H]5C=CCOC(=O)[C@@H]5[C@H]3C(=O)N(CCO)[C@@H]4C2=O)cc1 (stereo not given in full),-0.403,-0.271 (inactive),1.72 (inactive),-0.0656 (inactive),-0.599 (inactive),-1.77,0.476,-0.0491,-0.669,-0.198,1.51 (inactive),0.0434,0.116 (inactive),0.0907 (inactive),0.714 (inactive),-0.0665 (inactive),-0.221,-0.0361 (inactive),0.364 (inactive),0.613
NC(=O)NCC#Cc1ccc2c(c1)[C@]1(C(=O)N2)[C@H](C(=O)N2CCCCCCC2)[C@H]2C(=O)O[C@H](c3ccccc3)[C@H](c3ccccc3)N2[C@@H]1c1ccc(O)cc1,0.399,0.33 (inactive),-0.209 (inactive),0.0695 (inactive),-0.745 (inactive),1.05,1.51,0.529,0.676,1.22,-0.504 (inactive),2.3,-0.268 (inactive),-0.0915 (inactive),-0.117 (inactive),-0.0064 (inactive),-0.602,1.67 (inactive),0.541 (inactive),1.15
O=C1O[C@H](c2ccccc2)[C@H](c2ccccc2)N2[C@H]1[C@@H](C(=O)N1CCN(c3ncccn3)CC1)[C@]1(C(=O)Nc3ccccc31)[C@H]2c1ccc(O)cc1,0.186,-2.48 (inactive),-0.151 (inactive),0.299 (inactive),-0.682 (inactive),-0.0699,0.0018,0.103,0.799,0.0388,0.649 (inactive),0.0262,1.24 (inactive),1.01 (inactive),-0.236 (inactive),1.01 (inactive),0.0782,0.898 (inactive),-1.54 (inactive),1.65
CC(C)c1ccc(NN2C(C(O)C(C)C)C=CC3C(=O)N(c4ccccc4)C(=O)C32)cc1 (stereo not given),0.705,-0.135 (inactive),-0.202 (inactive),0.0569 (inactive),-0.241 (inactive),1.44,0.722,-0.317,0.431,-0.316,-0.671 (inactive),0.996,1.37 (inactive),0.83 (inactive),0.42 (inactive),1.37 (inactive),-0.452,-0.862 (inactive),-4.22 (inactive),-4.95
C=C(CCCC)C(=O)CC[C@H](OC(=O)c1cccnc1)c1ccc(CO)o1,0.239,0.0536 (inactive),-0.159 (inactive),-0.117 (inactive),0.484 (inactive),0.14,0.212,0.835,0.576,1.6,-0.348 (inactive),0.3,2.21 (inactive),0.101 (inactive),0.217 (inactive),0.038 (inactive),-0.253,1.25 (inactive),0.532 (inactive),-0.454
C=CCNC(=O)[C@H]1[C@@H]2C(=O)O[C@@H](c3ccccc3)[C@@H](c3ccccc3)N2[C@@H](c2ccc(O)cc2)[C@]12C(=O)Nc1ccc(C#CC3=CCCCC3)cc12,0.121,-3.15 (inactive),-0.0901 (inactive),-0.671 (inactive),0.21 (inactive),1.18,0.616,1.75,0.462,2,-0.164 (inactive),0.802,1.54 (inactive),1.23 (inactive),-0.355 (inactive),1.1 (inactive),-0.101,1.18 (inactive),0.676 (inactive),1.61
COc1cc2c(cc1O)C(C1CC1)N(Cc1ccc([N+](=O)[O-])o1)CC2 (stereo not given),0.128,-0.148 (inactive),0.741 (inactive),0.0924 (inactive),0.786 (inactive),1.63,0.161,0.322,0.521,-0.575,-1.03 (inactive),0.0446,23.7 (active),6.01 (inactive),0.359 (inactive),0.892 (inactive),0.106,-4.17 (inactive),-2.46 (inactive),-3.45
COc1ccc(C#Cc2ccc3c(c2)[C@]2(C(=O)N3)[C@H](C(=O)Nc3nc4ccccc4s3)[C@H]3C(=O)O[C@H](c4ccccc4)[C@H](c4ccccc4)N3[C@@H]2c2ccc(OCCO)cc2)cc1,0.505,-0.974 (inactive),-0.953 (inactive),-1.43 (inactive),-0.545 (inactive),1.57,0.153,0.504,0.887,1.06,-0.368 (inactive),-0.0186,2.85 (inactive),1.41 (inactive),-0.521 (inactive),0.81 (inactive),0.13,0.578 (inactive),0.0813 (inactive),-1.04
